Results on 101 compounds are retold here after PubChem BioAssay AID430 (Sanford-Burnham Center for Chemical Genomics, 2006).

Hit rate of the full screen: of about 63,000 compounds, about 1,100 (1.7%) were called active. The sample as a whole holds a higher share of actives than the screen did. Measured potencies and affinities stand elsewhere. Values without a mark were called inactive. Cut-off read from the data, not from the text of the source: active = cytotoxicity above about 50%; inactive = the rest.

This assay is described as follows: HPDE-C7 pancreatic duct cell viability loss – fluorescence, HTS (AID 430).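 Note: cells exposed to compound for 48 hours before viability readout; 0% = vehicle and 100% = reference cytotoxic drug.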 To be noted: HPDE-C7 pancreatic duct cells viability, at 10 µM, active compounds read high.
For the compound `CCOc1ccc(-c2nnc3n2N=C(c2ccc(OC)cc2)CS3)cc1`, the cytotoxicity was 0.1%.

In the case of `O=C(Nc1ccccc1)c1ccc(S(=O)(=O)NCc2ccco2)cc1`, the cytotoxicity was -0.2%.

Take `CCOc1ccc(N(CC(=O)NC(C)(C)C)S(=O)(=O)c2c(C)noc2C)cc1`: the cytotoxicity was -7.4%.

Consider `CCN1CCN(CC(=O)Nc2ccccc2)C(=O)C1=O`, for which the cytotoxicity is -4.7%.

As for `CC1(C)Cc2ccccc2-c2nc(NCCO)n(-c3ccccc3)c(=O)c21`, the cytotoxicity was -0.1%.

Turning to `O=C(Oc1ccc2ccccc2c1)c1ccco1`, the cytotoxicity is 5%.

On to `NC(=O)c1ccccc1NS(=O)(=O)Cc1ccc(Cl)cc1`, for which the cytotoxicity was 0%.

As for `O=C(Nc1cc(C(F)(F)F)ccc1N1CCOCC1)c1ccco1`, the cytotoxicity was 1.1%.

As for `COc1ccc(CNC(=O)c2cc(-c3cccs3)on2)cc1`, the cytotoxicity was 2.4%.

As for `CCOC(=O)COc1cccc2c(=O)n(CC(=O)NCc3ccc4c(c3)OCO4)ccc12`, the cytotoxicity is 60.6% (active).

On to `Cc1nc(Nc2ccccc2)[nH]c(=O)c1CCC(C)C`, for which the cytotoxicity was -16.8%.

In the case of `COc1ccc(F)cc1CN1CCN(c2cc(C)nc3c4c(C)cc(C)nc4nn23)CC1`, the cytotoxicity is 9.9%.

For the compound `COc1ccc(OCc2nc(N)nc(Nc3cccc(C)c3C)n2)cc1`, the cytotoxicity is -10.3%.

Consider `CCOC(=O)N1CCN(Cc2cc(=O)oc3ccc4ccccc4c23)CC1`, for which the cytotoxicity was 14.3%.

With `CC1(C)Cc2c(C#N)c(SCC(=O)c3ccccc3)nc(N3CCOCC3)c2CO1`, the cytotoxicity is -5.6%.

Regarding `c1ccc(-c2nc(N3CCN(c4ccccc4)CC3)nc(-n3ccnc3)n2)cc1`, the cytotoxicity is 43%.

As for `CCCn1c(C)nc2c(c1=O)c1nc3ccccc3nc1n2-c1ccc2c(c1)OCCO2`, the cytotoxicity is 51.4% (active).

For `CCOC(=O)c1ccc(Oc2nc(SC)nc(N(C)C)n2)cc1`, the cytotoxicity is -23.6%.

For `Nc1nnc(-c2ccco2)s1`, the cytotoxicity was -4.3%.

As to `NC(=O)COC(=O)c1ccc(S(=O)(=O)N2CCCCCC2)cc1`, the cytotoxicity was 10.2%.

Take `O=C(CCCCCN1C(=O)CCC1=O)Nc1ncn[nH]1`: the cytotoxicity is -2.1%.

Regarding `CN1CC2=Cc3ccccc3OC23Oc2ccccc2C=C3C1`, the cytotoxicity was 58.3% (active).

In the case of `O=C(Nc1ccc2c(c1)oc1ccccc12)c1ccc(Br)o1`, the cytotoxicity was 3.1%.

Regarding `CCN1CCc2c(C#N)c(N3CCCCC3)nc(NCc3ccccc3)c2C1`, the cytotoxicity was 30.7%.

Take `COc1ccc(CNC(=O)c2cnc3scc(C)n3c2=O)cc1`: the cytotoxicity is -6.4%.

Take `CCOc1ccccc1NC(=O)CCn1c(=O)oc2ccccc21`: the cytotoxicity was 0.7%.

Consider `C=C(C)CSc1nc2ncccc2[nH]1`, for which the cytotoxicity was -0.6%.

Regarding `CC1=C(C(=O)Nc2ccccc2)C(c2ccco2)C(C#N)=C(SCC(=O)Nc2cccc(C)c2C)N1` (stereo unspecified), the cytotoxicity is 67% (active).

Take `Cc1ccc2oc3c(c(=O)c2c1)C(c1ccc(F)cc1)N(CCCN1CCOCC1)C3=O` (stereo unspecified): the cytotoxicity was -11.5%.

In the case of `CCN(C)c1ccc(/C=N\n2nnnc2N)cc1`, the cytotoxicity was 51.3% (active).

In the case of `Cc1ccc(CCNC(=O)C2CCCN(S(=O)(=O)c3cnc[nH]3)C2)cc1` (stereo unspecified), the cytotoxicity was -8.4%.

On to `CCc1nc(NC2CCCCC2)c(C#N)c2c1COC(C)(C)C2`, for which the cytotoxicity is 63.4% (active).

Take `CC(=O)Nc1ccc(S(=O)(=O)NCc2cn3c(C)csc3n2)cc1`: the cytotoxicity is 10.5%.

As for `CCn1c(COc2ccc3c(c2)OCO3)nnc1SCC(=O)c1ccccc1`, the cytotoxicity was -1.4%.

For `Nc1ccc2c(c1)-c1ccccc1S(=O)(=O)N2`, the cytotoxicity was 14.6%.

Take `Cn1c(C(=O)OCC(=O)NCc2cccs2)cc2sccc21`: the cytotoxicity was 9.4%.

Regarding `CCOC(=O)c1ccccc1NCN1C(=O)CSC1=O`, the cytotoxicity is -1.8%.

For `CCNC(=O)C1CC(=O)N(Cc2ccc3c(c2)OCO3)C(=Nc2ccc(OCC)cc2)S1` (stereo unspecified), the cytotoxicity was -4.1%.

Turning to `CCCCN(CCCC)S(=O)(=O)c1ccc(C(=O)Nc2nnc(CSC)o2)cc1`, the cytotoxicity is 73.1% (active).

For the compound `Cn1c(SCc2ccccc2)nnc1-c1ccncc1`, the cytotoxicity is -1.5%.

For the compound `OC(Cn1cncn1)c1ccc(Cl)cc1Cl` (stereo unspecified), the cytotoxicity was 1.1%.

Turning to `CCc1cc2c(N3CCN(c4ccccc4)CC3)ncnc2s1`, the cytotoxicity was 75.1% (active).

Take `O=C(Nc1c(C(=O)N2CCCCC2)cnn1-c1ccccc1)c1ccco1`: the cytotoxicity is -10.4%.

As to `CC(C)Cn1c(N)c(C(=O)NCc2cccs2)c2nc3ccccc3nc21`, the cytotoxicity is 63.9% (active).

In the case of `CCc1cccc(NC(=O)Cn2cccc2)c1`, the cytotoxicity was 2.1%.

As to `CCOCCCNC(=O)C(c1ccc(Cl)cc1)N1CCN(C(=O)c2ccco2)CC1` (stereo unspecified), the cytotoxicity was -11.6%.

For the compound `CSc1nc2sc3c(c2c2nnnn12)CCC3`, the cytotoxicity is 7.6%.

Consider `CCN1C(=O)c2cccc3c(S(=O)(=O)Nc4ncccc4C)ccc1c23`, for which the cytotoxicity is 23.7%.

For `COc1ccc(C(=O)N(CN2CCCC2=O)c2nccs2)cc1OC`, the cytotoxicity is 6.2%.

Consider `CC(C)c1cc(C(=O)Nc2sc3c(c2C#N)CCC3)no1`, for which the cytotoxicity is 17.6%.

In the case of `Cc1sc2ncn3ncnc3c2c1C`, the cytotoxicity was 4.8%.

As to `CN1/C(=C\C(=O)c2ccco2)C(C)(C)c2ccccc21`, the cytotoxicity was -14.9%.

With `CCOc1cc2c(C#N)c(N3CCOCC3)nc(N)c2c(N)n1`, the cytotoxicity is 23%.

On to `Cc1nn(C(C)(C)C)c(OC(=O)c2cccs2)c1S(=O)(=O)c1ccccc1`, for which the cytotoxicity is 54.2% (active).

As for `COC(=O)c1ccc(OC(=O)c2ccc(OC)c(OC)c2)c(OC)c1`, the cytotoxicity is 4.3%.

As to `Cc1noc(C(=O)Nc2ccc3c(c2)OCO3)c1Cl`, the cytotoxicity was 19.1%.

Take `N=c1c(S(=O)(=O)c2ccccc2)cc2c(=O)n3ccccc3nc2n1Cc1ccco1`: the cytotoxicity is -0.3%.

As to `Cc1c(C(=O)OCCOC(C)C)[nH]c2c1C(=O)CC(c1ccco1)C2` (stereo unspecified), the cytotoxicity is 59.9% (active).

Regarding `Cc1ccc(/C(O)=C2\C(=O)C(=O)N(CC(C)O)C2c2ccc(N(C)C)cc2)cc1` (stereo unspecified), the cytotoxicity is 0%.

Regarding `COc1cccc2c1nc(C)c1cc(C)oc12`, the cytotoxicity is -6.1%.

On to `Cc1cccc(Cc2c(C)nc3nc(SCC(=O)NCc4ccco4)nn3c2C)c1`, for which the cytotoxicity is 45.8%.

Take `COC(=O)c1nc2nc(C)cc(C(F)(F)F)n2n1`: the cytotoxicity is -8.4%.

Take `CCOC(=O)/C=C1\NC(C)(C)Cc2cc(OC)c(O)cc21`: the cytotoxicity is 1.4%.

As for `CCOC(=O)c1ccccc1NC(=O)COC`, the cytotoxicity is -3.8%.

Take `CCn1cnc2c1c(=O)n(CC(=O)Nc1cc(C)on1)c(=O)n2Cc1ccccc1`: the cytotoxicity is 0%.

`O=C1CC(C(F)(F)C(F)(F)C(F)(F)C(F)F)=Nc2ccccc2N1`: the cytotoxicity is -21.9%.

As to `CCOc1nc2ccccc2nc1NS(=O)(=O)c1ccccc1`, the cytotoxicity is 0.8%.

Consider `Cc1noc(C)c1COC(=O)CCN1c2ccccc2Sc2ccccc21`, for which the cytotoxicity was -8%.

Regarding `COC(=O)C1(C)Nc2ccccc2C(=O)N1c1ccccc1C` (stereo unspecified), the cytotoxicity was 2.8%.

Regarding `CCOC(=O)C(C)Oc1cccc2c(=O)n(CC(=O)N3CCN(C(=O)OCC)CC3)ccc12` (stereo unspecified), the cytotoxicity was -8.4%.

Regarding `O=C(CCN1CCc2ccccc2C1)Nc1cccc(F)c1`, the cytotoxicity is 3.9%.

Take `CCOc1ccc(-c2n[nH]c(C)c2Oc2ccc(OC)cc2)c(O)c1`: the cytotoxicity is 5.9%.

For `Cc1cccc(-n2nnnc2SCC(=O)c2cc(C)n(CC3CCCO3)c2C)c1` (stereo unspecified), the cytotoxicity was -31.6%.

With `Cn1c(=O)c2c(nc(N3CCCCC3)n2CCSc2nc3ccccc3o2)n(C)c1=O`, the cytotoxicity was -14.5%.

For `O=C(CCC1CCCCC1)N1CCN(Cc2ccc3c(c2)OCO3)CC1`, the cytotoxicity is -7.9%.

In the case of `Cc1ccc(CS(=O)(=O)Cc2ccc(C(=O)NCc3ccco3)o2)cc1`, the cytotoxicity was -21%.

On to `COc1ccc(C(C#N)N2CCCCCC2)cc1OC` (stereo unspecified), for which the cytotoxicity was 2.4%.

On to `CCOC(=O)c1c(-c2cccs2)csc1NC(=O)CCCC(=O)O`, for which the cytotoxicity was 8.6%.

Turning to `Cc1c(C(=O)OCC2CCCO2)[nH]c2c1C(=O)CC(c1ccc(N(C)C)cc1)C2` (stereo unspecified), the cytotoxicity was -4.3%.

`O=C(Oc1cccc2cccnc12)c1cccc(-n2cnnn2)c1`: the cytotoxicity was 20.3%.

As to `CCc1[nH]c(C)c(C(C)=O)c1C`, the cytotoxicity was 59.8% (active).

For the compound `CCCC(N)CCCCCC(=O)O` (stereo unspecified), the cytotoxicity is -2.3%.

As for `COc1ccccc1Cn1c(=O)c2ccccc2n2c(Sc3ncnc4sccc34)nnc12`, the cytotoxicity is 38.5%.

In the case of `CSc1nc2cc(F)c(F)cc2n1C`, the cytotoxicity was -9.5%.

`OCC1OC(n2nc3ccccc3n2)C(O)C(O)C1O` (stereo unspecified): the cytotoxicity was -4.3%.

As to `COc1ccccc1-n1c(=O)[nH]c2c(C(N)=O)nc(-c3cccnc3)nc21`, the cytotoxicity is 20.4%.

`CCC(=O)Nc1nc2c(OC)ccc(C)c2s1`: the cytotoxicity was 4%.

Consider `CCOC(=O)c1c(C)noc1CP(=O)(c1ccccc1)c1ccccc1`, for which the cytotoxicity was 4.8%.

Take `CC(C)CCNc1ncnc2c1nnn2Cc1ccccc1Cl`: the cytotoxicity was -10.8%.

On to `Cc1sc2ncnc(SCc3ccco3)c2c1C`, for which the cytotoxicity is -13.2%.

Regarding `COc1ccc(S(=O)(=O)NCCC(=O)NCc2cccs2)cc1`, the cytotoxicity is -13.7%.

`CC(C)Cn1c(N)c(C(=O)NCC2CCCO2)c2nc3ccccc3nc21` (stereo unspecified): the cytotoxicity is 26.3%.

For the compound `CC1(C)Cc2c(sc3ncn4nc(CCC(=O)O)c(=O)nc4c23)CO1`, the cytotoxicity is -23.3%.

Regarding `COc1ccc2nc(SCC(N)=O)[nH]c2c1`, the cytotoxicity is -19.2%.

Regarding `c1csc(CSc2nc3ccccc3s2)c1`, the cytotoxicity is -16.5%.

In the case of `CCOC(=O)CN1C(=O)COc2ccc(Cl)cc21`, the cytotoxicity was -8.8%.

Consider `CCCCOc1ccc(C(=O)N2CCC(C)CC2)cc1`, for which the cytotoxicity is -20.7%.

For the compound `N#Cc1cn(CC(=O)O)c2ccccc12`, the cytotoxicity is -15.5%.

As to `CCCCc1ccc(NC(=O)OC)cc1`, the cytotoxicity is -16.3%.

In the case of `COc1ccc2c(C)cc(=O)oc2c1C`, the cytotoxicity was 0.6%.

As for `Cc1cccn2c(=O)c3cc(C#N)c(=N)n(CCN4CCOCC4)c3nc12`, the cytotoxicity is 5%.
